# Measurements taken from PubChem BioAssay (NCATS).
# Values joined by “and” are separate entries in the source; they are usually repeats but may differ in a detail not shown here. Equal values may be shown once. Results filed as inconclusive are left out. Entries that show only a call come without a potency. For part of these data: Potency and affinity values are given separately. Active and inactive are the calls of the source.
# Experiments:
# [1] = target: T1, Hexokinase-4 (Homo sapiens) + Glucokinase regulatory protein (Homo sapiens) (UniProt P35557+Q14397); experiment: qHTS assay for inhibitors of recombinant human GCK-GKRP interaction: Diaphorase-coupled assay (AID 743205; active = well fitted curve in the direction sought with a large enough effect)
# T1 sequence (P35557 whole entry, looked up): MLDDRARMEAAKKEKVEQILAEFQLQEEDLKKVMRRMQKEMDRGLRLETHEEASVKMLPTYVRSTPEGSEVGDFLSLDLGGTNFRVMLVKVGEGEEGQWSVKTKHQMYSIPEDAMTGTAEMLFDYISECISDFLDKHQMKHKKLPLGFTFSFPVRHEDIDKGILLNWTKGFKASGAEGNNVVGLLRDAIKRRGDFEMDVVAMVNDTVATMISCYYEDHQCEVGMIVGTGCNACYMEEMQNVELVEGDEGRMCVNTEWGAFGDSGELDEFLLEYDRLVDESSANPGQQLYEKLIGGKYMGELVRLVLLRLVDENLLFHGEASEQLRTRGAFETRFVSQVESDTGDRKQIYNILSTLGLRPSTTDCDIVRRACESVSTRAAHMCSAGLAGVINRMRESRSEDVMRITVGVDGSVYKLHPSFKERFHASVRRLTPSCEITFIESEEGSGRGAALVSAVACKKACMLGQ
# T1 sequence (Q14397 whole entry, looked up): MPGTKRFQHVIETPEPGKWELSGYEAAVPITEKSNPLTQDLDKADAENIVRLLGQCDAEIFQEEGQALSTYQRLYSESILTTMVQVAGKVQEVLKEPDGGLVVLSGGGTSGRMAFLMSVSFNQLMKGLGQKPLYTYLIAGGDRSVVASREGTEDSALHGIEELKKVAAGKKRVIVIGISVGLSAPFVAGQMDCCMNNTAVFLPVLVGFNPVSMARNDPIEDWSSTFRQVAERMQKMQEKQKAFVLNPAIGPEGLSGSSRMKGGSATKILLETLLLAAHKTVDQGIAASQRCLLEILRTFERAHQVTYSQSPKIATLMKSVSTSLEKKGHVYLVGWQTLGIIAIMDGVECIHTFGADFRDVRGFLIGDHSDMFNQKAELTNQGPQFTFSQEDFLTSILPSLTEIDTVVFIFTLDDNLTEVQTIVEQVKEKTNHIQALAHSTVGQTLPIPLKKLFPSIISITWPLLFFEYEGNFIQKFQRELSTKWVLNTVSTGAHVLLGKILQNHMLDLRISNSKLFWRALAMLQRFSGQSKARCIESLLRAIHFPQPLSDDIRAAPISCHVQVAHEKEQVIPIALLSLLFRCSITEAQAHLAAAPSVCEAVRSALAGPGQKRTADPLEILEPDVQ
# Summary of the method: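 A kinetic fluorescence read (Ex 525/Em 590 nm, every minute for 30 minutes) tracked resorufin from a G6PDH-diaphorase coupled GCK reaction. It contained 10 nM GST-GCK, 10 nM FLAG-GKRP, 5 mM glucose, 0.4 mM ATP in Hepes pH 7.6. Normalized to with/without-enzyme DMSO controls.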
# [2] = target: T1, Hexokinase-4 (Homo sapiens) + Glucokinase regulatory protein (Homo sapiens); experiment: qHTS assay for inhibitors of recombinant human GCK-GKRP interaction: ADP-Glo assay (AID 743206; active = well fitted curve in the direction sought with a large enough effect)
# Summary of the method: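 Pin-transferred compounds meet a 15 nM GST-GCK/15 nM FLAG-GKRP/2 uM S6P mix (dispense concentrations). ATP is then added to 0.4 mM final with 5 mM glucose, and the reaction runs 60 min at room temperature. ADP is quantified luminescently.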
# [3] = target: T1, Hexokinase-4 (Homo sapiens) + Glucokinase regulatory protein (Homo sapiens); experiment: qHTS assay for inhibitors of recombinant human GCK-GKRP interaction: HTRF assay (AID 743207; active = well fitted curve in the direction sought with a large enough effect)
# Summary of the method: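 After 60 min equilibration at room temperature with anti-FLAG XL665 and anti-GST antibodies, FRET ratio (665/615 nm, excitation 320 nm) was read. Proteins: GST-GCK and FLAG-GKRP, each 5 nM, plus 2 uM S6P, pH 7.1 buffer; GCK-free wells define minimum signal.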
# [4] = qHTS Assay for Identifying Gametocytocidal Compounds (AID 743244; active = well fitted curve in the direction sought with a large enough effect; also: potency is read from the fitted curve at half-maximal effect;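 as to max response: actives lower the fluorescent signal which means gametocytes are killed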); details: P. falciparum 3D7 stage III-V gametocytes, alamarBlue, 72 h; max response: stronger effect = lower value
# Summary of the method: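 3D7 gametocytes, stages III–V, 20,000/well; cpd 72 h, 37 °C/5% CO2; + alamarBlue 24 h; fluor. Ex 525/Em 598.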
# [5] = qHTS profiling of the MIPE4 collection as inhibitors of Plasmodium falciparum (3D7) proliferation (AID 743344); details: P. falciparum 3D7 in erythrocytes, SYBR Green DNA fluorescence, 72 h; at 28.5 µM (top of the series) unless noted
# Summary of the method: (§1)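 Parasite DNA was quantified by SYBR Green I fluorescence (ex 485, em 535 nm) after overnight lysis in saponin/Triton buffer at room temperature. Cultures at 0.3% parasitemia and 2.5% hematocrit were first exposed to compound for 72 h at 37 C; signals were normalised to artemisinin (0.29 uM) and vehicle wells.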
# [6] = qHTS profiling of the MIPE4 collection as inhibitors of Plasmodium falciparum (DD2) proliferation (AID 743345); details: P. falciparum Dd2 in erythrocytes, SYBR Green DNA, 72 h; at 28.5 µM (top of the series) unless noted
# Summary of the method: as §1
# [7] = qHTS profiling of the MIPE4 collection as inhibitors of Plasmodium falciparum (HB3) proliferation (AID 743347); details: P. falciparum HB3 in erythrocytes, SYBR Green DNA, 72 h; at 28.5 µM (top of the series) unless noted
# Summary of the method: as §1
# [8] = Ebola virus entry assay, green fluorescence channel
# [9] = Ebola virus entry assay, blue channel fluorescence
# [10] = Ebola virus entry assay, green fluorescence channel; remark: listed apart in the source
# [11] = Ebola virus entry assay, ratio channel readout
# [12] = Ebola virus entry assay, blue channel fluorescence; remark: listed apart in the source
# [13] = Ebola virus entry assay, ratio channel
# [14] = Ebola virus entry assay, green channel fluorescence
# [15] = qHTS profiling of the MIPE4 collection as inhibitors of Plasmodium falciparum (DD2) proliferation (Rep 2) (AID 743346); details: P. falciparum Dd2 in erythrocytes, SYBR Green DNA, 72 h; at 28.5 µM (top of the series) unless noted
# Summary of the method: as §1
smiles,measurement,setting,value
COc1ccc(C(CN(C)C)C2(O)CCCCC2)cc1 (configuration not stated),outcome,[1],inactive
same,outcome,[2],inactive
same,outcome,[3],inactive
same,max response,[4],4.64% (inactive) and 5.5% (inactive)
same,"parasite growth, % of DMSO control",[5],21.1%
same,"parasite growth remaining, % of DMSO control (lower = more inhibition)",[6],58.9%
same,"growth, % of control",[7],60.2%
same,efficacy,[8],55.6% (inactive)
same,outcome,[9],inactive
same,outcome,[10],inactive
same,outcome,[11],inactive
same,AC50,[12],35.5 µM (active)
same,outcome,[13],inactive
OC(Cn1cncn1)(Cn1cncn1)c1ccc(F)cc1F,"parasite growth, % of DMSO control",[5],95.6%
same,"growth, % of control",[7],103%
same,efficacy,[8],-11.5% (inactive)
same,outcome,[9],inactive
same,outcome,[10],inactive
same,outcome,[11],inactive
same,outcome,[12],inactive
same,outcome,[13],inactive
same,outcome,[14],inactive
CN/C(=C\[N+](=O)[O-])NCCSCc1ccc(CN(C)C)o1,efficacy,[8],-12.5% (inactive)
same,outcome,[9],inactive
same,outcome,[10],inactive
same,outcome,[11],inactive
same,outcome,[12],inactive
same,outcome,[13],inactive
same,outcome,[14],inactive
O=C1[C@H](CC[C@H](O)c2ccc(F)cc2)[C@@H](c2ccc(O)cc2)N1c1ccc(F)cc1,efficacy,[8],-26.4% (inactive)
same,outcome,[9],inactive
same,outcome,[10],inactive
same,outcome,[11],inactive
same,AC50,[12],28.2 µM (active)
same,outcome,[13],inactive
same,outcome,[14],inactive
Nc1ncn([C@@H]2O[C@H](CO)[C@@H](O)[C@H]2O)c(=O)n1,efficacy,[8],-20.9% (inactive)
same,outcome,[9],inactive
same,outcome,[10],inactive
same,outcome,[11],inactive
same,outcome,[12],inactive
same,outcome,[13],inactive
same,outcome,[14],inactive
O=C(c1ccc(OCCN2CCCCC2)cc1)c1c(-c2ccc(O)cc2)sc2cc(O)ccc12,efficacy,[8],-297% (inactive)
same,AC50,[9],6.31 µM (active)
same,outcome,[10],inactive
same,AC50,[11],5.02 µM (active)
same,AC50,[12],0.708 µM (active)
same,outcome,[13],inactive
same,outcome,[14],inactive
Nc1cccc2c1CN(C1CCC(=O)NC1=O)C2=O (configuration not stated),efficacy,[8],15.2% (inactive)
same,outcome,[9],inactive
same,outcome,[10],inactive
same,outcome,[11],inactive
same,outcome,[12],inactive
same,outcome,[13],inactive
same,outcome,[14],inactive
CN(C)CCOC(C)(c1ccccc1)c1ccccn1 (configuration not stated),efficacy,[8],20.1% (inactive)
same,outcome,[9],inactive
same,outcome,[10],inactive
same,outcome,[11],inactive
same,AC50,[12],15.8 µM (active)
same,AC50,[13],14.1 µM (active)
same,outcome,[14],inactive
CCOC(=O)C1=C(C)NC(C)=C(C(=O)OC)C1c1cccc(Cl)c1Cl (configuration not stated),efficacy,[8],20.7% (inactive)
same,outcome,[9],inactive
same,outcome,[10],inactive
same,outcome,[11],inactive
same,outcome,[12],inactive
same,outcome,[13],inactive
same,outcome,[14],inactive
CC1=C(C(=O)O)N2C(=O)[C@@H](NC(=O)[C@H](N)c3ccccc3)[C@H]2SC1,efficacy,[8],11.4% (inactive)
same,outcome,[9],inactive
same,outcome,[10],inactive
same,outcome,[11],inactive
same,outcome,[12],inactive
same,outcome,[14],inactive
Cc1cc2c(s1)Nc1ccccc1N=C2N1CCN(C)CC1,"parasite growth, % of DMSO control",[5],97.1%
same,"parasite growth remaining, % of DMSO control (lower = more inhibition)",[6],94.5%
same,"growth, % of control",[7],101%
same,efficacy,[8],36% (inactive)
same,outcome,[9],inactive
same,outcome,[10],inactive
same,outcome,[11],inactive
same,outcome,[12],inactive
same,outcome,[13],inactive
Cc1nc2n(c(=O)c1CCN1CCC(c3noc4cc(F)ccc34)CC1)CCCC2,"parasite growth, % of DMSO control",[5],38.3%
same,"parasite growth remaining, % of DMSO control (lower = more inhibition)",[6],70.5%
same,"parasite growth, % of control (lower = inhibition)",[15],48.7%
same,"growth, % of control",[7],60.5%
same,efficacy,[8],54.5% (inactive)
same,outcome,[9],inactive
same,outcome,[10],inactive
same,outcome,[11],inactive
same,outcome,[12],inactive
same,outcome,[13],inactive
O=C1N=C(O)CN1/N=C/c1ccc(-c2ccc([N+](=O)[O-])cc2)o1,efficacy,[8],24% (inactive)
same,outcome,[9],inactive
same,outcome,[10],inactive
same,outcome,[11],inactive
same,outcome,[12],inactive
same,outcome,[14],inactive
CN(C)C(=O)C(CCN1CCC(O)(c2ccc(Cl)cc2)CC1)(c1ccccc1)c1ccccc1,Potency,[4],11.2 µM (active) and 1.26 µM (active)
same,efficacy,[8],-226% (inactive)
same,AC50,[9],11.2 µM (active)
same,outcome,[10],inactive
same,outcome,[11],inactive
same,AC50,[12],3.16 µM (active)
same,AC50,[13],2.51 µM (active)
CCN1CCN(C(=O)N[C@@H](C(=O)N[C@@H]2C(=O)N3C(C(=O)O)=C(CSc4nnnn4C)CS[C@H]23)c2ccc(O)cc2)C(=O)C1=O,efficacy,[8],-23.3% (inactive)
same,outcome,[9],inactive
same,outcome,[10],inactive
same,outcome,[11],inactive
same,outcome,[12],inactive
same,outcome,[14],inactive
CC[C@@]1(c2ccccc2)NC(=O)N(C)C1=O,efficacy,[8],-26.5% (inactive)
same,outcome,[9],inactive
same,outcome,[10],inactive
same,outcome,[11],inactive
same,outcome,[12],inactive
same,outcome,[14],inactive
Cc1nc2n(c(=O)c1CCN1CCC(c3noc4cc(F)ccc34)CC1)CCC[C@H]2O,efficacy,[8],18.4% (inactive)
same,outcome,[9],inactive
same,outcome,[10],inactive
same,outcome,[11],inactive
same,outcome,[12],inactive
same,outcome,[14],inactive
Cc1cnc(C(=O)NCCc2ccc(S(=O)(=O)NC(=O)NC3CCCCC3)cc2)cn1,efficacy,[8],-14.5% (inactive)
same,outcome,[9],inactive
same,outcome,[10],inactive
same,outcome,[11],inactive
same,outcome,[12],inactive
same,outcome,[14],inactive
CN(C)CCC=C1c2ccccc2CCc2ccccc21,Potency,[4],1.26 µM (active)
same,efficacy,[8],121% (inactive)
same,AC50,[9],11.2 µM (active)
same,outcome,[10],inactive
same,outcome,[11],inactive
same,AC50,[12],8.91 µM (active)
same,AC50,[13],7.94 µM (active)
CC(C)[N+](C)(CCOC(=O)C1c2ccccc2Oc2ccccc21)C(C)C,efficacy,[8],-23.3% (inactive)
same,outcome,[9],inactive
same,outcome,[10],inactive
same,outcome,[11],inactive
same,outcome,[12],inactive
same,outcome,[14],inactive
Nc1nc2c(ncn2COC(CO)CO)c(=O)[nH]1,efficacy,[8],-13.6% (inactive)
same,outcome,[9],inactive
same,outcome,[10],inactive
same,outcome,[11],inactive
same,outcome,[12],inactive
same,outcome,[14],inactive
COc1ccccc1Oc1c(NS(=O)(=O)c2ccc(C(C)(C)C)cc2)nc(-c2ncccn2)nc1OCCO,efficacy,[8],-15.4% (inactive)
same,outcome,[9],inactive
same,outcome,[10],inactive
same,outcome,[11],inactive
same,outcome,[12],inactive
same,outcome,[14],inactive
CCC(COC(=O)c1cc(OC)c(OC)c(OC)c1)(c1ccccc1)N(C)C (configuration not stated),max response,[4],10.7% (inactive)
same,efficacy,[8],72.4% (inactive)
same,outcome,[9],inactive
same,outcome,[10],inactive
same,outcome,[11],inactive
same,outcome,[12],inactive
same,AC50,[13],17.8 µM (active)
CC(=O)OCC(CCn1cnc2cnc(N)nc21)COC(C)=O,efficacy,[8],17.3% (inactive)
same,outcome,[9],inactive
same,outcome,[10],inactive
same,outcome,[11],inactive
same,outcome,[12],inactive
same,outcome,[14],inactive
COc1ccc(Cl)cc1C(=O)NCCc1ccc(S(=O)(=O)NC(=O)NC2CCCCC2)cc1,efficacy,[8],15.6% (inactive)
same,outcome,[9],inactive
same,outcome,[10],inactive
same,outcome,[11],inactive
same,outcome,[12],inactive
same,outcome,[14],inactive
